Screens from PubChem BioAssay.
Compounds with a hit are over-represented: about 9.4% of the library has one in this group of screens.
ELG1 DNA repair: ELG1-dependent DNA repair inhibition; HEK293T ELG1-luciferase reporter, luminescence, 16 h; DNA damage induced by 5-fluorouridine; AID 504467; actives 2.3% (n = 330,000); Potency, µM (doses to about 46.1 µM), inactives show top-dose activity change, negative = inhibition, hits mostly inhibitors; note: % is set by controls: 0 for no effect and ±100 for the full control effect; nearly all actives have a fitted effect of over 55% in size
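In this reporter screen, reduction of luminescence relative to DMSO vehicle indicated activity. Compounds and 5-fluorouridine were added together to 2,000 cells per well, incubated for 16 hr at 37 °C, then developed with ONE-Glo.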
Rab9 promoter act: Rab9 promoter activation; Potency, µM (titrated, usually from 9.22 µM), without a hit: top-dose activation, negative = inhibition, usual class: activators; Huh7 Rab9 promoter-luciferase reporter, luminescence, 24 h; actives 2.8% (n = 320,000); note: % of control where 0% means no effect; nearly all actives have a fitted effect of over 60% in size
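Measured in stably transfected Huh7 cells bearing a Rab9 promoter–luciferase construct: 24 h compound treatment at 37 °C, followed by luminescence detection.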
NPC1 prom act: activates the NPC1 promoter; Huh7 NPC1 promoter luciferase reporter, 24 h; Potency, µM (doses to about 9.22 µM), inactives show at the top dose activation, actives largely listed as activators; actives 2.4% (n = 320,000); note: % of control where 0% means no effect; nearly all actives have a fitted effect of over 60% in size
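NPC1 promoter–luciferase Huh7 cells; 24 h compound; luminescence.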
ELG1 genotox: induces genotoxicity in HEK293T cells with luciferase-tagged ELG1; HEK293T ELG1-luciferase reporter, luminescence, 16 h; Potency, µM (titrated, usually from 46 µM), without a hit: top-dose activity change, positive = activation, most hits filed as activators; actives 1.3% (n = 330,000); note: % of control where 0% means no effect; nearly all actives have a fitted effect of over 60% in size
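After overnight (16 hr) compound treatment at 37 °C, ELG1-luciferase HEK293T cells were lysed with ONE-Glo; luminescence quantified 30 min later at room temperature.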
SMN2 splice up: enhancers of SMN2 splice variant expression; HEK293 SMN2-luciferase splicing reporter, luminescence, 30-36 h; actives 2.8% (n = 210,000); Potency, µM (highest dose often 46.1 µM), inactives show at the highest dose activity change, positive = activation, usual class: activators; note: % of control where 0% means no effect; nearly all actives have a fitted effect of over 55% in size
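qHTS luciferase splicing reporter: luminescence rises when SMN2 exon 7 is included in transfected HEK293 cells. Compound exposure lasted 30-36 h at 37C, with 4.5 mM final sodium butyrate as control, followed by a ONE-Glo read.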
FLuc counter: inhibits or activates purified firefly luciferase, miR-21 counter-screen; P08659; purified FLuc, Km substrates, luminescence inhibition; Potency, µM (top dose mostly 57.5 µM), without a hit: at the top dose activity change, negative = inhibition, actives largely listed as inhibitors; actives 6.9% (n = 360,000); AID 588342;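 note: plate controls were vehicle for no effect and reference inhibitor for full effect; nearly all actives have a fitted effect of over 55% in size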
Target sequence (P08659 whole entry, looked up): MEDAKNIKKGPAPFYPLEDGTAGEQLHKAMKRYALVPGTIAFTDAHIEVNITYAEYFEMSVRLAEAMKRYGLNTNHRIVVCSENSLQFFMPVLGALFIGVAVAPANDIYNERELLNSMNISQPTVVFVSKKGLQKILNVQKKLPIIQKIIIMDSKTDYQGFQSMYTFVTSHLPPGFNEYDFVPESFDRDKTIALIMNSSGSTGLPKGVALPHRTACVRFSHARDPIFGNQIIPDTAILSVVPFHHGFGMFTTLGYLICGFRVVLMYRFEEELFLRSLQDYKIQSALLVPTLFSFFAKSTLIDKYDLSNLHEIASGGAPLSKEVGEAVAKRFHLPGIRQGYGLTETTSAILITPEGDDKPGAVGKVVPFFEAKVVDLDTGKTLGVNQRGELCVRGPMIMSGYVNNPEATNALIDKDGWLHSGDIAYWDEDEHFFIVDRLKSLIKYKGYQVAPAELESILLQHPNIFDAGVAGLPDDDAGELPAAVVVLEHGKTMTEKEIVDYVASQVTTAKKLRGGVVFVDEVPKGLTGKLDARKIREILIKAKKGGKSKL
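Biochemical qHTS of compounds, final roughly 60 µM downward over six points, against 10 nM purified firefly luciferase using Km concentrations of substrates (10 uM D-luciferin, 10 uM ATP) in Tris acetate pH 7.5 buffer; luminescence output.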
Starred values were filed as active, the others as inactive; ? = inconclusive; . = no result given; [ ] = dose if it differs, or a comment. Calls come from the whole dose curve; as a rule, active = well fitted curve in the direction sought with a large enough effect; inconclusive = small, poorly fitted or top-dose-only effect, or another doubt; inactive = no such curve, though single readings can be large; an effect the other way counts as inactive or inconclusive. Potency is the fitted concentration of half-maximal effect.

SMILES	ELG1 DNA repair	Rab9 promoter act	NPC1 prom act	ELG1 genotox	SMN2 splice up	FLuc counter
Cn1c(O)c(C2=NNC(c3ccc(Cl)cc3)C2)c(=O)n(C)c1=O (centres undefined)	?	1.9%	1.3%	-0.9%	.	9.53µM*
Cn1c(=O)oc2cc(NC(=O)CCl)ccc21	?	-1.6%	-9.8%	-12.9%	.	-0.1%
C/C(=N\Nc1ccccc1)c1c(O)[nH]c(=O)[nH]c1=O	5.17µM*	-3.0%	-0.8%	9.1%	.	0.7%
C[C@H]1CCC/C=C/C2C[C@H](O)CC2[C@H](O)/C=C/C(=O)O1 (some centres undefined)	?	-34.7%	-37.6%	-9.0%	-57.5%	-2.3%
COc1cc(/C=C/c2nc3ccccc3c(=O)n2-c2ccc(O)cc2)ccc1O	16.4µM*	-17.2%	-7.9%	4.5%	.	?
CCN1C(=O)/C(=C\c2ccc([N+](=O)[O-])s2)C(=O)NC1=S	11.1%	1.7%	-19.4%	-12.9%	-23.6%	8.49µM*
CC1=Nc2ccccc2/C1=C/c1c(O)[nH]c(=O)[nH]c1=O	8.1%	3.9%	2.3%	-1.3%	.	-2.0%
CCC(=Nc1ccc(Cc2ccncc2)cc1)c1c(O)n(C)c(=O)n(C)c1=O	7.31µM*	-12.9%	-19.9%	-12.4%	-54.8%	0.0%
C=C(C)C1Cc2c(ccc3c2OC2COc4cc(OC)c(OC)cc4C2C3=O)O1 (centres undefined)	.	.	.	.	-101.1%	.
NC(=O)c1ncn(C2OC(CO)C(O)C2O)n1 (centres undefined)	.	.	.	.	15.8µM*	.
CSc1ccccc1NC(=O)CN(C)CC(=O)c1[nH]c(C)c(C(C)=O)c1C	16.4µM*	.	.	-2.8%	.	.
O=C1NC(=O)C(=Cc2cc(Cl)ccc2OCc2ccc(C(=O)O)cc2)C(=O)N1	13.5%	-1.3%	-1.7%	0.3%	-9.1%	23.9µM*
O=C(O)C(Oc1nc(=S)[nH]c(=S)[nH]1)(c1ccc(Cl)cc1)c1ccc(Cl)cc1	.	.	.	.	1.1%[9.22 µM]	.
CS(=O)(=O)O[C@H]1CN2CCC1CC2	.	.	.	.	-8.9%[9.22 µM]	.
COC(=O)c1c(C)ccc2c(O)c3c(cc12)C(=O)c1c2c(cc(O)c1C3=O)[C@@]1(C)O[C@@](C)(O2)[C@@H](O)[C@H](N(C)C)[C@H]1O	.	.	.	.	12.0%[9.22 µM]	.
COc1cccc(-n2nc(C(=O)N3CCC4(CC3)OCCO4)c3ccccc3c2=O)c1	-19.2%	-2.5%	0.3%	-5.6%	12.5%	-1.4%
O=C(Nc1nc2ccccc2s1)c1cccn(Cc2ccccc2)c1=O	.	.	.	.	.	0.757µM*
O=c1[nH]c(O)c(/C=C2/C=CC(c3cc(Cl)ccc3Cl)=N2)c(=O)[nH]1	?	-9.4%	-5.1%	15.1%	.	6.75µM*
C[C@@]12CC[C@H](O[C@@H]3O[C@H](CO)[C@@H](O)[C@H](O)[C@@H]3O)C[C@@H]1CC[C@H]1[C@H]2CC[C@@]2(C)[C@@H](C3=CCOC3=O)CC[C@]12O	.	.	.	.	4.4%[9.22 µM]	.
O=C1NC(=O)C(=Cc2cccc(OCCOc3ccccc3)c2)C(=O)N1	?	0.316µM*	0.562µM*	?	.	15.1µM*
CCOc1ccc2nc(NC(=O)c3cccn(Cc4ccc(C)cc4)c3=O)sc2c1	.	.	.	.	.	-5.5%
O=C(O)C(C(=O)O)P(=S)(S)c1ccccc1 (centres undefined)	.	.	.	.	1.4%[9.22 µM]	.
COc1ccc(NC(=O)CN2C(=O)CN=C(c3ccccc3)c3ccccc32)c(OC)c1	.	.	.	.	.	-6.5%
c1ccc(N2CCC3(CCNCC3)CC2)cc1	.	.	.	.	-10.8%	.
COc1ccc(OC)c(N2C(=O)NC(=O)/C(=C/c3ccc([N+](=O)[O-])s3)C2=O)c1	-5.6%	-9.0%	-3.6%	-9.1%	?	16.9µM*
SMILES	ELG1 DNA repair	Rab9 promoter act	NPC1 prom act	ELG1 genotox	SMN2 splice up	FLuc counter
CNC(=O)Oc1cccc(-c2cn3cc(Cl)ccc3n2)c1	?	3.55µM*	3.16µM*	?	?	2.69µM*
O=c1c2ccccc2nc(/C=C/c2ccccc2O)n1-c1ccccc1O	23.1µM*	-3.8%	1.4%	-8.0%	.	?
Cc1nnc(NC(=O)c2cccn(Cc3ccccc3F)c2=O)s1	.	.	.	.	.	-19.5%
O=C(Cc1coc2cc3c(cc12)CCC3)OCC(=O)N1CCCC1=O	-5.6%	-0.1%	-4.1%	-7.3%	10.3%	?
NCCP(=O)(O)O	.	.	.	.	3.5%[9.22 µM]	.
CCCCCCCCCC[Si](C)(C)CCC(=O)NC(Cc1ccc(C)cc1)c1ccccc1 (centres undefined)	.	-0.5%[46.1 µM]	1.8%[46.1 µM]	.	?	.
CCOC(=O)c1ccccc1N	10.4%	.	.	0.1%	-6.8%	.
O=C1NC(=O)C(=Cc2ccc(Sc3ccccc3)o2)C(=O)N1	?	0.2%	0.7%	?	.	23.9µM*
Cc1ccc(S(=O)(=O)N(C)CCCC(=O)N2CCN(c3ccccn3)CC2)cc1	18.4µM*	-5.7%	-3.0%	-16.5%	-27.2%	-0.3%
CCOP(=S)(OCC)Oc1ccc([N+](=O)[O-])cc1	.	.	.	.	8.7%	.
CC(C)(C)c1ccc(CSc2cnn(C(C)(C)C)c(=O)c2Cl)cc1	?	-35.5%[1.84 µM]	-42.5%	-9.6%	.	-7.1%
Cc1ccccc1Cn1cccc(C(=O)Nc2nc3ccccc3s2)c1=O	.	.	.	.	.	0.426µM*
COc1ccc(NC(=O)CCCn2c(=O)oc3ccccc32)cc1Cl	?	?	?	?	?	12µM*
CC(C)Br	.	.	.	.	-4.9%	.
CCOc1ccc(C2CC(c3c(O)n(C)c(=O)n(C)c3=O)=NN2)cc1 (centres undefined)	?	?	?	2.7%	.	0.953µM*
[Cl][Pd][Cl].[S-]C1=C2N=CN[C-]2[NH+]=C[N-]1.[S-]c1ncnc2[nH]cnc12	.	.	.	.	-5.6%[9.22 µM]	.
O=c1[nH]c(O)c(N=Nc2ccc(SC(F)F)cc2)c(=O)[nH]1	?	?	23.1%	14.5%	.	2.39µM*
CN1C(=O)C(=Cc2ccc(Sc3ccccc3)o2)C(=O)N(C)C1=O	7.1%	-4.8%	-3.0%	13.4%	-2.4%	?
COc1ccc(-n2nc(C(=O)NCC(=O)N3CCC4(CC3)OCCO4)c3ccccc3c2=O)cc1OC	?	?	20.3%	9.5%	.	3.01µM*
O=C(NCC(c1cccnc1)N1CCOCC1)Oc1ccccc1 (centres undefined)	?	?	20.2%	?	14.1µM*	15.1µM*
COc1ccc(NP(=O)(Oc2ccccc2OC)Oc2ccccc2OC)cc1	20.6µM*	-4.3%	0.8%	-7.4%	-6.1%	-1.8%
Cc1ccc2nc(NC(=O)c3cccn(Cc4ccc(Cl)cc4)c3=O)sc2c1	.	.	.	.	.	-0.3%
C=C(Cl)CCl	.	.	.	.	8.0%	.
